From PubChem BioAssay (Tox21) come the findings set out here.

Structures are written as SMILES. “And” between values parts separate entries of the source, which are not always exact repeats. Equal values may be shown once. Records with an inconclusive call do not appear. Entries that show only a call come without a potency. The source made the active and inactive calls. Calls come from the whole dose curve; as a rule, active = well fitted activation curve with a large enough effect in the repeat runs; inconclusive = weak or mixed curves; inactive = flat fitted curve, though single readings scatter.
Potency is the fitted concentration of half-maximal effect.

The experiment is described as follows: A CellTox Green Cytotoxicity Assay to monitor cytotoxicity in HEK293 cells - 8 hour (AID 1224884). Note: nearly all actives have a fitted effect of over 35% in size. The conditions noted are these: CellTox Green fluorescence; series mostly up to 76.8 µM. The text has this: National Center for Advancing Translational Sciences [NCATS]
NIH Chemical Genomics Center [NCGC]
U.S. Environmental Protection Agency [EPA]
National Institutes of Environmental Health Sciences [NIEHS]
National Toxicology Program [NTP]
Cell-based models are critical for drug discovery. Determining the natural cytotoxic effects resulting from test compounds is an essential research activity. A CellTox Green Cytotoxicity Assay to monitor cytotoxicity in real time of continues cell culture during 40 hours of the compound treatment was used to screen Tox21 10K library compounds in Hek293 cells. CellTox Green Cytotoxicity Assay is a nonlytic, homogeneous, biofluorescent method to measure cytotoxicity in cell culture after experimental manipulation. The assay system uses a proprietary asymmetric cyanine dye that is excluded from viable cells but preferentially stains the dead cell's DNA. […] Viable cells produce no appreciable increases in fluorescence. Therefore, the fluorescence signal produced by the binding interaction with dead cell DNA is proportional to cytotoxicity.
The mixture of Hek293 cell suspension and reagents were dispensed at 600cells/6 ul/well in 1536-well tissue culture treated black solid bottom plates using a Multidrop dispenser. After the assay plates were incubated at a 37 C/5% CO2 incubator for 5 hours, 23 nL of compounds dissolved in DMSO, positive and negative controls was transferred to the assay plate by a pintool work station. The plates were incubated at 37 C for 40 hours. The fluorescence intensity were measured at 0h, 8h, 16h, 24h, 32h and 40h time points using ViewLux plate reader during compound treatment.
With `COc1cccc2c1C(=O)c1c(O)c3c(c(O)c1C2=O)C[C@@](O)(C(=O)CO)CC3OC1CC(N2CCOC(OC)C2)C(O)C(C)O1` (stereo not given in full), the Potency entry was “inactive”. Regarding `Cn1[nH]nnc1=S`, the Potency entry was “inactive”. On to `CC(C)[C@H](C(=O)O[C@H](C#N)c1cccc(Oc2ccccc2)c1)c1ccc(Cl)cc1`, for which the Potency entry is “inactive”.

As for `ClC1=C(Cl)C2(Cl)C3C(Cl)C=CC3C1(Cl)C2(Cl)Cl` (stereo not given), the Potency is 55.2 µM (active) and 49 µM (active). With `ClC1=C(Cl)C2(Cl)C3C(Cl)C(Cl)CC3C1(Cl)C2(Cl)Cl` (stereo not given) the figure was 54.8 µM (active); with `C[C@]12CC[C@H](O)C[C@H]1CC[C@@H]1[C@@H]2C[C@@H](O)[C@]2(C)[C@@H](C3=CC(=O)OC3)CC[C@]12O`, “inactive”; with `Nc1ccc(Cc2ccc(N)c(Cl)c2)cc1Cl`, “inactive”. As for `OC(c1ccc(Cl)cc1)(c1ccc(Cl)cc1)C(Cl)(Cl)Cl`, the Potency result was “inactive”. With `CC(C)Oc1cccc(NC(=O)c2ccccc2C(F)(F)F)c1` the figure was 43.6 µM (active).

On to `Nc1ccccc1C(=O)OC/C=C/c1ccccc1`, for which the Potency entry is “inactive”. In the case of `CC(C)CBr`, the Potency result was “inactive”.

Regarding `Cc1ccc(OP(=O)(Oc2ccccc2)Oc2ccccc2)cc1`, the Potency entry was “inactive”. With `CCCN(CC)CC1COC2(CCC(C(C)(C)C)CC2)O1` (stereo not given) the entry was “inactive”. With `Clc1ccc(-c2ccc(Cl)c(Cl)c2Cl)c(Cl)c1Cl` the entry was “inactive”; with `O=C(CCl)Nc1ccccc1`, “inactive”. Consider `c1ccc2c(c1)OCC(C1=NCCN1)O2` (stereo not given), for which the Potency result was “inactive”.

For `COc1ccc(OC)c(C=O)c1`, the Potency entry was “inactive”. With `CCOC(=O)OC1=C(c2cc(C)ccc2C)C(=O)NC12CCC(OC)CC2` (stereo not given) the entry was “inactive”.

Consider `COP(=O)(OC)SCn1c(=O)oc2cc(Cl)cnc21`, for which the Potency result is “inactive”. With `Clc1ccc(-c2ccccc2)cc1` the entry was “inactive”; with `CC(C)C(=O)Cl`, “inactive”; with `Oc1ccc(C(c2ccc(O)cc2)(C(F)(F)F)C(F)(F)F)cc1`, “inactive”. With `CC(=O)c1cc(C(C)(C)C)cc2c1CCC2(C)C` the entry was “inactive”; with `O=S(=O)(c1ccc(Cl)cc1)c1ccc(Cl)cc1`, “inactive”; with `CN(CCCC(O)c1cccnc1)N=O` (stereo not given), “inactive”.

Turning to `CN(C)S(=O)(=O)N(SC(F)(Cl)Cl)c1ccccc1`, the Potency entry is “inactive”.

As for `COP(=S)(OC)Oc1cc(Cl)c(Br)cc1Cl`, the Potency entry was “inactive”. With `CC(C)(C)C(O)/C(=C\c1ccc(Cl)cc1Cl)n1cncn1` (stereo not given) the entry was “inactive”. With `CC(=O)/C=C/c1ccc2c(c1)OCO2` the entry was “inactive”.

In the case of `O=[N+]([O-])c1c2ccccc2cc2ccccc12`, the Potency entry is “inactive”.

For `C[C@H]1CC[C@@H]2[C@@H](C)[C@H]3[C@H](C[C@H]4[C@@H]5CC=C6CC(O[C@@H]7O[C@H](CO)[C@H](O)[C@H](O[C@@H]8O[C@H](CO)[C@@H](O)[C@H](O)[C@H]8O)[C@H]7O[C@H]7O[C@@H](C)[C@H](O)[C@@H](O)[C@H]7O)CC[C@]6(C)[C@H]5CC[C@]34C)N2C1` (stereo not given in full), the Potency is 12.7 µM (active).

For the compound `CC(C)CC(C)N` (stereo not given), the Potency entry was “inactive”. Regarding `Oc1ccc(C(=C(Cl)Cl)c2ccc(O)cc2)cc1`, the Potency result was “inactive”. On to `O=C(NC(=O)c1c(F)cccc1F)Nc1cc(Cl)c(OC(F)(F)C(F)F)c(Cl)c1`, for which the Potency result was “inactive”. Turning to `Cc1ccc(CCl)cc1`, the Potency result is “inactive”. With `SCc1ccco1` the entry was “inactive”; with `COc1cc(N)c(Cl)cc1C(=O)NC1CN2CCC1CC2` (stereo not given), “inactive”; with `ClC1=C(Cl)[C@]2(Cl)[C@H]3[C@H]([C@H]4C=C[C@H]3C4)[C@@]1(Cl)C2(Cl)Cl`, “inactive”. Regarding `CCCCCCCCc1ccc(O)cc1`, the Potency is 43.9 µM (active). Regarding `Cc1cc(C)cc(OP(=O)(Oc2cc(C)cc(C)c2)Oc2cc(C)cc(C)c2)c1`, the Potency result was “inactive”.
